# Assay results taken from PubChem BioAssay (NCATS).
# Records with an inconclusive call do not appear. A number with no mark means an inactive call. The call rests on the fitted dose curve; in most records, active means well fitted curve in the direction sought with a large enough effect; inconclusive means small, poorly fitted or top-dose-only effect, or another doubt; inactive means no such curve, though single readings can be large or run the other way.
# Molecular target: Calcium and integrin-binding protein 1 (Homo sapiens) (UniProt Q99828)
# Sequence (Q99828 whole entry, looked up): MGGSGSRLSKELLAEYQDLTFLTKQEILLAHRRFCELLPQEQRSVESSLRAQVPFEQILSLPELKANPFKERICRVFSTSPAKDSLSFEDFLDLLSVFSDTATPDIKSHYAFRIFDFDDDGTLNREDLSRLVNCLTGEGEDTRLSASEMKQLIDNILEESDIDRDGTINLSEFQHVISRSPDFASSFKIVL
# Test: Validation qHTS for Identification of Calcium Integrin Binding protein 1 (CIB1) Competitor (AID 1508618)
# Details: CIB1-GST / FITC-alphaIIb peptide fluorescence polarization; series mostly up to 114 µM; activity change, negative = inhibition: at the top concentration
# Description: Assay Provider: Ulhas P. Naik, PhD
# Sidney Kimmel Medical College
# Thomas Jefferson University, Philadelphia, PA
# Primary function of platelets is to maintain hemostasis. At the site of vascular injury, platelets adhere to adhesive proteins such as collagen and von Willebrand factor. Adherent platelets are activated and generate soluble platelet agonists such as thrombin, ADP and thromboxane A2. Following exposure of circulating platelets to these agonists, results in platelet shape change, granule secretion and activation of platelet integrin alphaIIb-beta3. Ligand binding to activated integrin alphaIIb-beta3 triggers outside-in signaling, leading to platelet aggregation, stabilization of platelet plug, and clot retraction. Upon atherosclerotic plaque rupture also causes platelet plug formation, which underlies a number of cardiovascular diseases such as myocardial infraction and stroke. A number of anti-platelet drugs such as aspirin, clopidogrel, prasugrel, vorapaxar, and eptifibatide are currently available to prevent the thrombotic complications. However, these anti-platelet agents have several limitations including inherent variability in individual responses, developing resistance, and serious bleeding side effects. For these reasons they are not suitable for long-term protection. Based on the experiences with current anti-platelet drugs, it appears that the most useful therapeutic approach is to intersect the secondary responses such as integrin outside-in signaling or recruitment of platelets by TxA2 and secreted ADP. Compounds, which can largely preserve the primary hemostatic function of platelets but inhibit secondary response will be most desired therapeutic agents for treatment of cardiovascular disease.
# CIB1 is a calcium integrin binding protein, which specifically interact with the alphaIIb subunit of integrin alphaIIb-beta3. Binding of CIB1 to alphaIIb regulates the outside-in signaling in platelets, which is needed for thrombus stabilization and thrombus growth. […] Therefore, we propose that discovery of a small molecule that can prevent the association of CIB1 and alphaIIb-beta3 will be a potential anti-platelet agent that can block the thrombus formation without undue effect on hemostasis.
# To develop fluorescence polarization (FP) assay using fluorescently labeled alphaIIb peptide and CIB1 protein. Using FP assay characterize the binding affinity, competitive inhibition, and acceptable Z factor (0.5 to1) in order to perform the HTS to identify small molecule compound that can prevent CIB1 binding to platelet integrin alphaIIbbeta3. This assay is screened against the NCATS LOPAC library to validate the amenability of the assay to qHTS.
# [1] Naik MU, Nigam A, Manrai P, et al. CIB1 deficiency results in impaired thrombosis: the potential role of CIB1 in outside-in signaling through integrin alpha IIb beta 3. J Thromb Haemost. 2009;7(11):1906-1914. doi:10.1111/j.1538-7836.2009.03581.
# SEQUENCE No. (1, 2, 3, etc.); […] (e.g., Cells, Incubation, Reagent, etc.); VALUE and DESCRIPTION.
# 1; Reagent; 3 uL; Protein or buffer (4/3x)
# 2; Compound; 46 nL; Control inhibitor / compound library
# 3; Time; 15 min; Room temperature incubation
# 4; Reagent; 1 uL; Fluorescent labeled peptide (4x)
# 5; Time; 1000 rpm; Centrifuge
# 6; Time; 15 min; Room temperature incubation
# 7; Detection; Ex 480/ Em 540; ViewLux Fluorescence Read
# NOTES (numbers refer to sequence above)
# 1; Protein Mixture: C1B1-GST (final concentrations of 1 uM). Buffer composition: 5 mM HEPES pH 7.4, 125 mM NaCl, 5 mM CaCl2, 0.01% Tween20.
# 2; Control Inhibitor: unlabeled peptide (final concentration range 17.4 nM to 572 uM). Compound Library final concentration range 18.3 nM to 114 uM.
# 3; Room temperature incubation.
# 4; Fluorescent Labeled Peptide: FITC-aIIb (final concentration of 100 nM). Sequence of alphaIIb peptide: Acetyl-[…]-FITC (purity is 95.83%).
# 6; Room temperature incubation.
# […]
# On the % scale 0 is the no-effect control and ±100 the full control effect.
row,SMILES,"activity change, negative = inhibition"
1,O=C1NC(O)=NC1(c1ccccc1)c1ccccc1,0.679%
2,Nc1nc(SCc2ccc([N+](=O)[O-])cc2)c2ncn([C@@H]3O[C@H](CO)[C@@H](O)[C@H]3O)c2n1,-1.46%
3,CC(C)NCC(O)COc1cccc2ccccc12 (stereo not given),4.16%
4,C[C@@H](CN1CCC(Cc2ccccc2)CC1)[C@@H](O)c1ccc(O)cc1,3.65%
5,O=C(Nc1ccncc1)c1cc([N+](=O)[O-])ccc1Cl,1.69%
6,Cn1cc(C2=C(c3ccc(Cl)cc3Cl)C(=O)NC2=O)c2ccccc21,0.514%
7,COc1ccc2c(c1)CCC1C2CC[C@@]2(C)C1CC[C@@H]2NCCCCCCN1C(=O)CCC1=O (stereo not given in full),6.42%
8,CCCCC#Cc1nc(NC)c2ncn([C@@H]3O[C@H](CO)[C@@H](O)[C@H]3O)c2n1,5.4%
9,Clc1ccc(N2CCN(Cc3cc4ccccn4n3)CC2)cc1,16.8%
10,CN(C)c1ccc(/C=C2\C(=O)Nc3ccccc32)cc1,-5.53%
11,Cc1cc(NC2CCCCC2)nc(-n2nc(C)cc2C)n1,3.13%
12,CN(C)c1nc(N)c(C(=O)N=C(N)N)nc1Cl,10.3%
13,CCCCCCCCc1ccc(-c2ccc(C(=O)O)cc2)cc1,16.5%
14,COc1cc(C(O)CO)ccc1OS(=O)(=O)O (stereo not given),5.84%
15,OC[C@H]1O[C@@H](n2cnc3c(NC4CCCC4)ncnc32)[C@H](O)[C@@H]1O,4.03%
16,COc1ccccc1CN[C@@H]1CCCN[C@@H]1c1ccccc1,11.3%
17,COc1cccc(C(=O)NCCN2CCN(c3ccc(Cl)cc3)CC2)c1,10.5%
18,CCCCCCCCCCCCCCCCCC(=O)OC(CC(=O)O)C[N+](C)(C)C (stereo not given),1.8%
19,O=Nc1ccc2oc(=O)ccc2c1,3.2%
20,O=C(/C=C/c1ccc(O)c(O)c1)OCCc1ccccc1,20.6%

row,SMILES,"activity change, negative = inhibition"
1,C=CC(C)=C[C@@]1(C)SC(=O)C(C)=C1O,10.4%
2,NC[C@H]1O[C@@H](n2cnc3c(N)ncnc32)[C@H](O)[C@@H]1O,-1.09%
3,O=[N+]([O-])c1ccc(CNc2nc(NCc3cccc(C(F)(F)F)c3)nc3nc[nH]c23)cc1,0.926%
4,COc1ccc(/C=C2\COc3ccc(C)cc3C2=O)cc1O,14.7%
5,COCCOc1cc2ncnc(Cl)c2cc1OCCOC,10.5%
6,c1cnc2c(c1)ccc1cccnc12,5.82%
7,O=C(O)c1cc(=O)c2ccccc2[nH]1,8.87%
8,NS(=O)(=O)c1ccc(-n2nc(C(F)(F)F)cc2-c2ccc(Cl)cc2)cc1,-4.66%
9,Nc1nc(Cl)nc2c1ncn2[C@@H]1O[C@H](COP(=O)(O)OP(=O)(O)OP(=O)(O)O)[C@@H](O)[C@H]1O,7.78%
10,C[N+]1(C)CCC(OC(=O)C(c2ccccc2)c2ccccc2)CC1,4.56%
11,O=[N+]([O-])c1ccc(CSc2ncnc3c2ncn3[C@@H]2O[C@H](CO)[C@@H](O)[C@H]2O)cc1,7.19%
12,CN1C2CCC1CC(OC(=O)C(O)c1ccccc1)C2 (stereo not given),3.75%
13,CCN(CC)c1ncnc2c1ncn2[C@@H]1O[C@H](COP(=O)(O)OP(=O)(O)C(Br)(Br)P(=O)(O)O)[C@@H](O)[C@H]1O,15.5%
14,CCCCCCCCCCCCCCCC(=O)OC(CC(=O)O)C[N+](C)(C)C (stereo not given),-1.5%
15,Nc1nc(Cl)nc2c1ncn2[C@@H]1O[C@H](CO)[C@@H](O)[C@H]1O,11.7%
16,CN1CCc2cccc3c2C1Cc1ccc(O)c(O)c1-3 (stereo not given),4.37%
17,CC(C)(C)c1ccc(S(=O)(=O)/C=C/C#N)cc1,3.18%
18,CO/N=C(\C(=O)N[C@@H]1C(=O)N2C(C(=O)O)=C(COC(C)=O)CS[C@H]12)c1csc(N)n1,1.44%
19,NC(=O)C1=CN(C2OC(COP(=O)(O)OP(=O)(O)OC[C@H]3O[C@@H](n4cnc5c(N)ncnc54)[C@H](OP(=O)(O)O)[C@@H]3O)C(O)C2O)C=CC1 (stereo not given in full),3.83%
20,CN1[C@@H](CC(=O)c2ccccc2)CCC[C@H]1C[C@H](O)c1ccccc1,9.39%
